Test [1] is described as follows: optical density shifts of acrAB sulA E. coli – strain DRC41, OD650, 48 h, E. coli filamentation inducer project, primary screen (AID 1152).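 Note: E. coli MC1000 strain DRC41 lacking acrAB efflux pump and sulA.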 The following applies: higher = more signal, called active from +8 up or from −8 down.
The nature of test [2]: probe aLefty1 binding on compound microarray – biochemical, small-molecule microarray, 635/667 nm fluorescence, primary screen (AID 1153).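 Note: score merges spot fluorescence with signal-to-noise ratio from the scanned slide images.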 Conditions: higher = more signal.
Test [3] in a line: plasmodial surface anion channel blockers, osmotic lysis – cell-based, P. falciparum Indochina, OD700, 1 h, primary screen (AID 1154). Conditions: P. falciparum Indochina infected RBC osmotic lysis, higher = more signal, called active from +8 up or from −8 down.
A short description of test [4]: plasmodial surface anion channel blockers, osmotic lysis – cell-based, P. falciparum Indochina, OD700, 2 h, primary screen (AID 1155).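 Note: lysis reports solute entry through the parasite surface anion channel PSAC.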 Conditions: P. falciparum Indochina infected erythrocytes, higher = more signal, called active from +8 up or from −8 down.
Test [5] in a line: changes in parasitized red cell lysis, either direction – P. falciparum Indochina, OD700, 3 h, PSAC antagonist project, primary screen (AID 1156). The following applies: P. falciparum-infected erythrocytes, osmotic lysis, higher = more signal, called active from +8 up or from −8 down.
A short description of test [6]: plasmodial surface anion channel blockers, osmotic lysis – cell-based, P. falciparum Indochina, OD700, 18 h, primary screen (AID 1157). Conditions: P. falciparum Indochina infected erythrocytes, osmotic lysis OD700, 18 h; higher = more signal, called active from +8 up or from −8 down.
Test [7] can be described thus: S6 kinase pathway phospho-S6 level changes – cell-based, A549, cytoblot, luminescence, serum-stimulated, primary screen (AID 1158).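 Note: serum-stimulated A549 lung adenocarcinoma cells; signal is phosphorylated S6 detected by cytoblot immunostaining with HRP secondary.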 Conditions: 5 h, higher = more signal.
Test [8] concerns the target NADPH oxidase 2 (Homo sapiens) (UniProt P04839). The test is described as follows: compounds shifting NOX2 Amplex Red fluorescence – cell-based, HEK293-NOX2, PMA-stimulated, NOX inhibitor project, primary screen (AID 1159). Note: test concentration not given here. Conditions: 45 min, higher = more signal, called active from +8 up or from −8 down.
Test [9] concerns the target NADPH oxidase 4 (Homo sapiens) (UniProt Q9NPH5). The test is described as follows: compounds shifting NOX4 Amplex Red fluorescence – cell-based, HEK293-NOX4, tetracycline-induced, NOX inhibitor project, primary screen (AID 1160). Conditions: HEK293-NOX4, Amplex Red H2O2 fluorescence, 45 min; higher = more signal, called active from +8 up or from −8 down.
The target in test [10] is NADPH oxidase 5 (Homo sapiens) (UniProt Q96PH1). The test is described as follows: compounds shifting NOX5 Amplex Red fluorescence – cell-based, HEK293-NOX5, NOX inhibitor project, primary screen (AID 1161). The following applies: HEK293-NOX5, ionomycin, 45 min, higher = more signal.
NADPH oxidase 5 (Homo sapiens), sequence (Q96PH1 whole entry, looked up): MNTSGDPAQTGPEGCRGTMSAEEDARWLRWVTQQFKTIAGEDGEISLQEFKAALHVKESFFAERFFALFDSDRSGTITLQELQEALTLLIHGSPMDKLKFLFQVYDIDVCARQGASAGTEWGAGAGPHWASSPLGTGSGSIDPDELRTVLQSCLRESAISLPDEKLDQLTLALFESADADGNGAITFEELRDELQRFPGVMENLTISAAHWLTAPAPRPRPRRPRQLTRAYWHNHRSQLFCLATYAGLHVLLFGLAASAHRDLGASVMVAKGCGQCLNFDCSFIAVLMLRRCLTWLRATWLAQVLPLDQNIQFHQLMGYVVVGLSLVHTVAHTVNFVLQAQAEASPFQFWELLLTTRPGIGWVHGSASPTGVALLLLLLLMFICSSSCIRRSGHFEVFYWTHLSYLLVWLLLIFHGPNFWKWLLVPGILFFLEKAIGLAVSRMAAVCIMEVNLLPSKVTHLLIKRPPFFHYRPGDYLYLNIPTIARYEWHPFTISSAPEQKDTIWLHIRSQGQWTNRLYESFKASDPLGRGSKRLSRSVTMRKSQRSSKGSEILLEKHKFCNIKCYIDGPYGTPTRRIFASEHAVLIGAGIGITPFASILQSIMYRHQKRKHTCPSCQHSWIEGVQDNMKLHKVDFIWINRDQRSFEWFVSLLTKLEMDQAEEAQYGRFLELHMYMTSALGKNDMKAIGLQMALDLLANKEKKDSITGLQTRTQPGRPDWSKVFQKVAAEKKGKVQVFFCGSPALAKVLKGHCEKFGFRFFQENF
Test [11] is described as follows: compound effects on lung adenocarcinoma cell viability – A549, calcein-AM fluorescence, 48 h, basal, profiling panel (AID 1162). Note: test concentration not given here. The following applies: higher = more signal.
Test [12] can be described thus: compound effects on differentiated 3T3-L1 adipocyte viability – cell-based, 3T3-L1 adipocytes, calcein-AM fluorescence, 48 h, basal, profiling panel (AID 1163). Note: test concentration not given here. Conditions: 3T3-L1 adipocytes viability, higher = more signal.
The nature of test [13]: compound effects on hepatocellular carcinoma cell viability – HepG2, calcein-AM fluorescence, 48 h, basal, profiling panel (AID 1164). Note: test concentration not given here. The following applies: higher = more signal.
Test [14] can be described thus: compound effects on multiple myeloma cell viability – MM1S, calcein-AM fluorescence, 48 h, basal, profiling panel (AID 1165).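 Note: viability of MM1S multiple myeloma cells under basal unstimulated conditions; test concentration not given here.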 The following applies: higher = more signal.
A short description of test [15]: calcein-AM signal in unstimulated myeloma cells – cell-based, calcein-AM fluorescence, 48 h, PK04 Diversity Set, profiling panel (AID 1166).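 Note: cells grown under basal conditions without added stimulus; test concentration not given here.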 Conditions: RPMI8226 myeloma viability, higher = more signal.
A short description of test [16]: JC-1 mitochondrial signal, unstimulated HepG2 cells – cell-based, JC-1 fluorescence, 24 h, 100 nL compound, profiling panel (AID 1167). Note: test concentration not given here. The following applies: HepG2 mitochondrial potential, higher = more signal.
Test [17] is described as follows: JC-1 mitochondrial signal, unstimulated adipocytes – cell-based, JC-1 fluorescence, 3T3-L1 adipocytes, 24 h, 100 nL compound, profiling panel (AID 1168). Note: test concentration not given here. The following applies: JC-1 mitochondrial fluorescence, higher = more signal, called active from +8 up or from −8 down.
Test [18] can be described thus: JC-1 mitochondrial signal, unstimulated myeloma cells – cell-based, JC-1 fluorescence, RPMI8226, 24 h, 100 nL compound, profiling panel (AID 1169). Note: test concentration not given here. The following applies: JC-1 mitochondrial potential fluorescence, higher = more signal.
Test [19] is described as follows: JC-1 mitochondrial signal, unstimulated MM1S myeloma – cell-based, JC-1 fluorescence, 24 h, 100 nL compound, profiling panel (AID 1170). Note: test concentration not given here. The following applies: MM1S mitochondrial potential, higher = more signal.
Test [20] can be described thus: resazurin metabolic signal in A549 cells – cell-based, resazurin fluorescence, 24 h, PK04 Diversity Set, profiling panel (AID 1171). Note: test concentration not given here. Conditions: A549 viability, higher = more signal, called active from +8 up or from −8 down. In general terms: Resazurin is reduced to fluorescent resorufin, in cell work by metabolically active cells.

SMILES strings stand for the structures. Active and inactive are the calls of the source.

NADPH oxidase 4 (Homo sapiens), sequence (Q9NPH5 whole entry, looked up): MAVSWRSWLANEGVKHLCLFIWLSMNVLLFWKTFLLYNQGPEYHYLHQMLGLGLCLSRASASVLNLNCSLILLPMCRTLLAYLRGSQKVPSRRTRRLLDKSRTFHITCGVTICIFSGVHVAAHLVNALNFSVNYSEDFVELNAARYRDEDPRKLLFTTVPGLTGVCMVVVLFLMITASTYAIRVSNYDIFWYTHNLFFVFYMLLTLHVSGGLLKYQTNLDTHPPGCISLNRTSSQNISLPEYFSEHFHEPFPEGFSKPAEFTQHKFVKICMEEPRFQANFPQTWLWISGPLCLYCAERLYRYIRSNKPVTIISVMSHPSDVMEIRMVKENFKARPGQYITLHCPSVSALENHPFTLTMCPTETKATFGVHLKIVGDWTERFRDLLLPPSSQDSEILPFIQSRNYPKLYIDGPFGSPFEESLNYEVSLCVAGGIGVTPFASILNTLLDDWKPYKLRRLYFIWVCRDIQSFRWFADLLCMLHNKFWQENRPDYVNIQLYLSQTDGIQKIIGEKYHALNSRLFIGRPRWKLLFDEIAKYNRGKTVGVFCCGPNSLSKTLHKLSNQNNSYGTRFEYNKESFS
NADPH oxidase 2 (Homo sapiens), sequence (P04839 whole entry, looked up): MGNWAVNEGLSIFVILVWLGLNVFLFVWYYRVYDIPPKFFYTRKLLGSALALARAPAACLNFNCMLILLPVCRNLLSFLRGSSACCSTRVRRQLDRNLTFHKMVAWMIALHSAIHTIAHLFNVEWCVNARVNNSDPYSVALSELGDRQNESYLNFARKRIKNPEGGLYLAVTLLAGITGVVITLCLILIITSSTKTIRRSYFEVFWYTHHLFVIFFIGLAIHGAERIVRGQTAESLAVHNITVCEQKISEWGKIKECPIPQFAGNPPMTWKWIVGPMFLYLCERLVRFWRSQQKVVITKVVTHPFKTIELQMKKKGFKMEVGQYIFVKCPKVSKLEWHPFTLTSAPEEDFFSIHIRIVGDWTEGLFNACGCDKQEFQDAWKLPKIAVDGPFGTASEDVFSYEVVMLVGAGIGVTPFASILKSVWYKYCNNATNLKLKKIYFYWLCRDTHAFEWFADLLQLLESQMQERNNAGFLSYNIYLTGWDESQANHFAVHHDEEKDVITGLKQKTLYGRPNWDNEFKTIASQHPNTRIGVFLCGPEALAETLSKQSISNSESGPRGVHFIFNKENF

With `CCOC(=O)[C@H](CC(C)C)NC(=O)CCC1CC(OC(=O)NCc2cccc3ccccc23)CC2(CCCC(COC(=O)NCCOc3ccccc3)O2)O1` (stereo not given in full), the z-score in test [1] was 0.288 (inactive); in test [3], -1.67 (inactive); in [4], -0.658 (inactive); in [5], -2.05 (inactive); in [6], -0.391 (inactive); in test [7], -0.305. Further, the z-score in [8] is 0.711 (inactive); in [9] it was 0.635 (inactive); in [10] it was 0.534; in test [11] it was 2.15; in test [12], 0.519; in test [13], 0.335. The z-score in test [14] was -1.32; in test [15], -0.273; in test [16], 1; in test [17], 0.661 (inactive); in test [18], -0.763; in test [19], -0.985. Further, the z-score in test [20] is 1.33 (inactive). Besides, the composite z-score in test [2] is -0.372.
On to `CCCNC(=O)OC[C@H]1O[C@H](CCON=C(C)CCC(=O)OC[C@H]2O[C@H](c3ccccc3)C=C[C@@H]2Oc2ccc(OC)cc2)C=C[C@@H]1Oc1ccc(OC)cc1`, for which the z-score was 0.3 (inactive) in test [1]; 2.17 (inactive) in [3]; 0.767 (inactive) in [4]; 0.753 (inactive) in test [5]; 0.49 (inactive) in test [6]; -0.441 in [7]. Moreover, the z-score was -0.245 (inactive) in [8]; 0.337 (inactive) in test [9]; -0.295 in test [10]; 0.415 in [11]; 0.354 in [12]; -0.208 in [13]. Further, the z-score in [14] is -1.31; in test [15] it was -0.303; in test [16], 1.26; in [17], 0.000229 (inactive); in test [18], 0.625; in test [19] it was 0.33. Moreover, in test [20], the z-score was 0.748 (inactive). Besides, the composite z-score in [2] is -0.0477.
With `O=C(NN=C1C[C@@H](O)[C@@H](O)[C@@H]2[C@@H]3C(=O)N(C4CCCCC4)C(=O)[C@@H]3CC[C@H]12)OCc1ccccc1`, the z-score is -0.898 (inactive) in [1]; 7.54 (inactive) in [3]; 0.844 (inactive) in [4]; 0.522 (inactive) in test [5]; 0.551 (inactive) in test [6]; 0.0279 in test [7]. Moreover, the z-score was -0.0856 (inactive) in test [8]; -1.85 (inactive) in test [9]; -0.671 in test [10]; 0.215 in test [11]; 0.0766 in test [12]; -0.822 in test [13]. Also, the z-score in [14] was -0.816; in test [15], -0.284; in [16], -1.14; in test [17], -0.458 (inactive); in test [18] it was 0.219; in test [19] it was 0.703. Moreover, the z-score in [20] was -0.401 (inactive). In test [2], this compound had a composite z-score of 0.0721.
For the compound `CC(C)=CCCC(C)=CCON=C1C[C@@H](O)[C@@H](O)[C@@H]2[C@@H]3C(=O)N(C(C)(C)C)C(=O)[C@@H]3CC[C@@H]12`, the z-score in test [1] was -1.31 (inactive); in test [3], 1.43 (inactive); in test [4] it was 0.761 (inactive); in test [5], 0.916 (inactive); in [6], 0.821 (inactive); in test [7] it was -0.227. The z-score in [8] was -1.14 (inactive); in test [9], -1.2 (inactive); in [10], -0.411; in test [11], 0.0392; in test [12] it was 0.523; in [13] it was 0.121. Also, the z-score in test [14] was -1.09; in [15] it was -0.562; in test [16] it was -0.279; in test [17], -0.365 (inactive); in [18], -0.231; in [19] it was 0.947. The z-score in [20] was -1.03 (inactive). Further, the composite z-score in [2] is 0.167.

The record behind these values is PubChem BioAssay.
